Assay results taken from the supplement of paper PMC6555819.

Tests used:
Assay in all cases: PBM binding z-score (relative to random genomic background probes); higher = stronger binding; sequences stand for … in GC…GCGATTGACAGCGTAGAATGAAGG
[1] = test system: FXR:RXRa (NR concentration 270 nM, RXRa partner concentration 90 nM)
Procedure, shortened: (§1)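 Binding z-scores were set against random background probes. The data came from custom Agilent 4×180K protein-binding microarrays carrying double-stranded probes with 34-nt variable regions, incubated 1 h with ligand-free nuclear receptor dimers. Partner-specific antibodies detected binding, and scanned fluorescence was regression-normalized.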

[2] = test system: LXRa:RXRa (NR concentration 270 nM, RXRa partner concentration 90 nM)
Procedure, shortened: as §1

[3] = test system: LXRa homodimer (NR concentration 270 nM)
Procedure, shortened: as §1

[4] = test system: LXRb:RXRa (NR concentration 270 nM, RXRa partner concentration 90 nM)
Procedure, shortened: as §1

[5] = test system: LXRb homodimer (NR concentration 270 nM)
Procedure, shortened: as §1

[6] = test system: PPARa:RXRa (NR concentration 270 nM, RXRa partner concentration 90 nM)
Procedure, shortened: as §1

[7] = test system: PPARg:RXRa (NR concentration 180 nM, RXRa partner concentration 90 nM)
Procedure, shortened: as §1

[8] = test system: PPARg:RXRa 270nM:90nM, anti-RXR (NR concentration 270 nM, RXRa partner concentration 90 nM)
Procedure, shortened: as §1

[9] = test system: PPARg:RXRa 30nM:10nM, anti-RXR (NR concentration 30 nM, RXRa partner concentration 10 nM)
Procedure, shortened: as §1

[10] = test system: PPARg:RXRa 90nM:30nM, anti-RXR (NR concentration 90 nM, RXRa partner concentration 30 nM)
Procedure, shortened: as §1

[11] = test system: PPARg:RXRa DBDmut IVT, anti-RXR (DBD mutation: RXRa K156A/R161A, NR concentration 270 nM, RXRa partner concentration 90 nM)
Procedure, shortened: as §1

[12] = test system: PPARg:RXRa IVT, anti-PPARg (NR concentration 270 nM, RXRa partner concentration 90 nM)
Procedure, shortened: as §1

[13] = test system: PPARg DBDmut:RXRa IVT, anti-PPARg (DBD mutation: PPARg1 K132A/R137A, NR concentration 270 nM, RXRa partner concentration 90 nM)
Procedure, shortened: as §1

[14] = test system: PPARg DBDmut IVT, anti-PPARg (DBD mutation: PPARg1 K132A/R137A, NR concentration 270 nM)
Procedure, shortened: as §1

[15] = test system: PPARg homodimer (NR concentration 180 nM)
Procedure, shortened: as §1

[16] = test system: PXR:RXRa (NR concentration 270 nM, RXRa partner concentration 90 nM)
Procedure, shortened: as §1

[17] = test system: PXR homodimer (NR concentration 270 nM)
Procedure, shortened: as §1

[18] = test system: RARa:RXR (NR concentration 270 nM, RXRa partner concentration 90 nM)
Procedure, shortened: as §1

[19] = test system: RARa homodimer (NR concentration 270 nM)
Procedure, shortened: as §1

[20] = test system: RARb:RXRa (NR concentration 270 nM, RXRa partner concentration 90 nM)
Procedure, shortened: as §1

TCTAGCAGGCCAGAGGGTCACTCAAGAGGTACGG showed a PBM binding z-score [1] of 0.812, a PBM binding z-score [2] of 1.03 and a PBM binding z-score [3] of -0.601. The PBM binding z-score [4] was 0.926, the PBM binding z-score [5] was -1.51 and the PBM binding z-score [6] was 2.39. The PBM binding z-score [7] was 1.43, the PBM binding z-score [8] was 2.72 and the PBM binding z-score [9] was 2.09. The PBM binding z-score [10] was 2.57, the PBM binding z-score [11] was 0.944 and the PBM binding z-score [12] was 0.645. The PBM binding z-score [13] was -0.27, the PBM binding z-score [14] was -1.24 and the PBM binding z-score [15] was 0.106. It also gave a PBM binding z-score [16] of 1.57, a PBM binding z-score [17] of -0.442 and a PBM binding z-score [18] of 2.03. It also gave a PBM binding z-score [19] of -0.734 and a PBM binding z-score [20] of 2.09.

For CGAACTAGGTCAGAACATGACAGTGAAGGATGAT, the PBM binding z-score [1] was 0.703, the PBM binding z-score [2] was 0.762 and the PBM binding z-score [3] was -0.0558. For the same sequence, the PBM binding z-score [4] was 0.426, the PBM binding z-score [5] was -0.161 and the PBM binding z-score [6] was 3.07. The PBM binding z-score [7] was 5.35, the PBM binding z-score [8] was 4.49 and the PBM binding z-score [9] was 2.05. The PBM binding z-score [10] was 3.4, the PBM binding z-score [11] was 6.77 and the PBM binding z-score [12] was 7.31. The PBM binding z-score [13] was 2.34, the PBM binding z-score [14] was 1.77 and the PBM binding z-score [15] was 1.17. The PBM binding z-score [16] was 0.243, the PBM binding z-score [17] was -0.286 and the PBM binding z-score [18] was 0.937. For the same sequence, the PBM binding z-score [19] was 0.0136 and the PBM binding z-score [20] was 2.58.

CCTAGTTGGTCAGGAGGTTACACACCGGATATGA was tested, and the PBM binding z-score [1] was 0.491, the PBM binding z-score [2] was 0.633 and the PBM binding z-score [3] was 0.538. It also gave a PBM binding z-score [4] of 1.02, a PBM binding z-score [5] of 0.258 and a PBM binding z-score [6] of 1.5. The PBM binding z-score [7] was 1.14, the PBM binding z-score [8] was 1.4 and the PBM binding z-score [9] was 0.448. The PBM binding z-score [10] was 1.07, the PBM binding z-score [11] was 0.814 and the PBM binding z-score [12] was 1.65. It also gave a PBM binding z-score [13] of 0.504, a PBM binding z-score [14] of 0.527 and a PBM binding z-score [15] of 1.84. The PBM binding z-score [16] was 0.862, the PBM binding z-score [17] was 0.653 and the PBM binding z-score [18] was 1.38. For the same sequence, the PBM binding z-score [19] was 0.725 and the PBM binding z-score [20] was 1.47.

TCTCGGAGGACAGGAAAGGTCAGAGCTCGACATC showed a PBM binding z-score [1] of 2.63, a PBM binding z-score [2] of 3.06 and a PBM binding z-score [3] of 1.44. For the same sequence, the PBM binding z-score [4] was 2.83, the PBM binding z-score [5] was -0.216 and the PBM binding z-score [6] was 3.23. It also gave a PBM binding z-score [7] of 0.566, a PBM binding z-score [8] of 2.15 and a PBM binding z-score [9] of 2.51. It also gave a PBM binding z-score [10] of 1.96, a PBM binding z-score [11] of 1.51 and a PBM binding z-score [12] of 0.852. It also gave a PBM binding z-score [13] of -0.54, a PBM binding z-score [14] of -0.498 and a PBM binding z-score [15] of 2.25. The PBM binding z-score [16] was 3.36, the PBM binding z-score [17] was 0.759 and the PBM binding z-score [18] was 3.62. For the same sequence, the PBM binding z-score [19] was 0.692 and the PBM binding z-score [20] was 3.9.

In the case of TCTATTAGTAGATTAGGGCAACCGAAACAGCGGA, the PBM binding z-score [1] is reported as 0.325, the PBM binding z-score [2] is reported as 0.084 and the PBM binding z-score [3] is reported as -0.337. It also gave a PBM binding z-score [4] of 0.176, a PBM binding z-score [5] of 0.298 and a PBM binding z-score [6] of 0.659. The PBM binding z-score [7] was 0.254, the PBM binding z-score [8] was 1.64 and the PBM binding z-score [9] was 3.45. For the same sequence, the PBM binding z-score [10] was 2.5, the PBM binding z-score [11] was 2.26 and the PBM binding z-score [12] was 1.17. The PBM binding z-score [13] was 0.69, the PBM binding z-score [14] was 0.0955 and the PBM binding z-score [15] was 0.0523. For the same sequence, the PBM binding z-score [16] was 0.229, the PBM binding z-score [17] was 0.0465 and the PBM binding z-score [18] was 0.245. The PBM binding z-score [19] was 0.073 and the PBM binding z-score [20] was 0.344.

ATCGAAAGGTCGAAGTTGAGTATACCCACCCGAA gave a PBM binding z-score [1] of 4.36, a PBM binding z-score [2] of 3.82 and a PBM binding z-score [3] of 0.667. The PBM binding z-score [4] was 3.19, the PBM binding z-score [5] was 1.03 and the PBM binding z-score [6] was 4.79. The PBM binding z-score [7] was 3.29, the PBM binding z-score [8] was 3.96 and the PBM binding z-score [9] was 1.49. For the same sequence, the PBM binding z-score [10] was 3.12, the PBM binding z-score [11] was 0.0828 and the PBM binding z-score [12] was 1.59. The PBM binding z-score [13] was 1.1, the PBM binding z-score [14] was 1 and the PBM binding z-score [15] was 1.31. For the same sequence, the PBM binding z-score [16] was 3.05, the PBM binding z-score [17] was 0.0112 and the PBM binding z-score [18] was 3.76. The PBM binding z-score [19] was 0.0634 and the PBM binding z-score [20] was 3.84.

GGAACGAGGGCAAGTTGATAGAAGAGTTTGATGG showed a PBM binding z-score [1] of 0.705, a PBM binding z-score [2] of 0.396 and a PBM binding z-score [3] of -0.176. For the same sequence, the PBM binding z-score [4] was 0.213, the PBM binding z-score [5] was -0.242 and the PBM binding z-score [6] was 1.41. The PBM binding z-score [7] was 1.29, the PBM binding z-score [8] was 0.969 and the PBM binding z-score [9] was 0.173. The PBM binding z-score [10] was 0.351, the PBM binding z-score [11] was 3.6 and the PBM binding z-score [12] was 2.75. It also gave a PBM binding z-score [13] of -0.45, a PBM binding z-score [14] of 0.0544 and a PBM binding z-score [15] of 0.482. It also gave a PBM binding z-score [16] of 0.801, a PBM binding z-score [17] of 0.693 and a PBM binding z-score [18] of 0.45. The PBM binding z-score [19] was 0.336 and the PBM binding z-score [20] was 2.64.
